Source: PubChem BioAssay
For some of these results: Results with a measured potency or affinity are listed apart. Activity calls are given as the source filed them.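 How the source made its calls, unless noted: active means compound raising the membrane signal above positive-control mean plus 3 SD in both repeats, and a primary screen hit; inactive means the rest.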

How the values were obtained:
[1] = tested on: TRPC4 beta (transient receptor potential cation channel C4), mouse; experiment: TRPC4 cation channel opening, retest – cell-based, Fluo4 calcium, HEK293 TRPC4beta/mu-opioid, duplicates, 10 µM, confirmation (AID 2426;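 active means fluorescence ratio normalized to control raised more than 50% in primary screen plus both repeat runs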;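 on activation: percent rise of integrated ratio over buffer wells lacking compound which define 0%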); settings: Fluo4 calcium fluorescence, at 10 µM; active compounds read high
[2] = tested on: transient receptor potential cation channel C4 beta (TRPC4), mouse; experiment: TRPC4 cation channel opening, second retest – cell-based, second round, Fluo4, HEK293 TRPC4beta/mu-opioid, 1 µM, confirmation (AID 2461;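 active means primary screen active and over 50% activation in each of two duplicate runs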;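 on activation: 0% = wells without test compound as baseline of integrated fluorescence ratio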); settings: Fluo4 calcium fluorescence, at 1 µM; active compounds read high
[3] = tested on: TRPC4 (transient receptor potential cation channel C4 beta), mouse; experiment: potentiation of DAMGO EC20 TRPC4 response – cell-based, second round, Fluo-4, HEK293 TRPC4beta/mu-opioid, 1 µM, confirmation (AID 2554;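 active means primary screen hit whose fluorescence ratio, in both repeats, exceeds the weak agonist control mean by 3 SD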); settings: DAMGO EC20, Fluo-4 calcium flux, at 1 µM; active compounds read high
[4] = tested on: TRPC4 beta (transient receptor potential cation channel C4), mouse; experiment: potentiation of DAMGO EC20 TRPC4 response – cell-based, Fluo-4, HEK293 TRPC4beta/mu-opioid, confirmation (AID 2555;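 active means primary screen hit whose calcium fluorescence ratio, in both repeats, exceeds the weak agonist control mean by 3 SD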); settings: DAMGO EC20, Fluo-4 calcium flux, at 10 µM; active compounds read high
[5] = molecular target: Short transient receptor potential channel 4 (Mus musculus) (UniProt Q9QUQ5); experiment: blockers of DAMGO-evoked TRPC4 calcium flux – cell-based, Fluo4, HEK293 TRPC4beta/mu-opioid, confirmation (AID 2636;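 active means calcium signal cut by more than 3 SD below the full-agonist control yet still positive, in both repeats and the earlier primary screen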); settings: at 10 µM; active compounds read high
[6] = molecular target: Short transient receptor potential channel 4 (Mus musculus) (UniProt Q9QUQ5); experiment: blockers of DAMGO-evoked TRPC4 calcium flux – cell-based, second round, Fluo4, HEK293 TRPC4beta/mu-opioid, 1 µM, confirmation (AID 2637;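 active means calcium signal ratio cut to more than 3 SD under the fully stimulated control mean yet still positive, in both repeats and the primary screen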); settings: at 1 µM; active compounds read high
[7] = molecular target: Short transient receptor potential channel 4 (Mus musculus) (UniProt Q9QUQ5); experiment: potentiation of DAMGO-evoked TRPC4 calcium signal – cell-based, HEK293 TRPC4/mu-opioid, Fluo-4 calcium, EC20 DAMGO, dose response (AID 434941;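 active means earlier screen potentiator hit that boosts the TRPC4 ion channel at some dose, with a dose response; inactive means no potentiation, no dose response, or not a prior hit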;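 further: calcium entry triggered by an EC20 dose of DAMGO at the co-expressed mu-opioid receptor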)
[8] = molecular target: Short transient receptor potential channel 4 (Mus musculus) (UniProt Q9QUQ5); experiment: block of DAMGO-driven TRPC4 calcium entry – cell-based, HEK293 TRPC4/mu-opioid, Fluo-4 calcium, dose response (AID 434942;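 active means primary screen inhibitor hit that blocks the TRPC4 channel at some tested dose, yielding a dose curve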)
[9] = molecular target: Short transient receptor potential channel 6 (Mus musculus) (UniProt Q61143); experiment: TRPC6 blockade by TRPC4 inhibitor hits – cell-based, HEK293, membrane potential dye, duplicate, selectivity assay for TRPC4 inhibitor project, confirmation (AID 434948;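 active means active in primary screen and both duplicates, each dropping signal beyond three positive-control SD with fluorescence still positive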); settings: HEK293 TRPC6, membrane potential dye fluorescence, at 10 µM, stimulated with maximal-effect acetylcholine; active compounds read high
[10] = molecular target: Short transient receptor potential channel 6 (Mus musculus) (UniProt Q61143); experiment: TRPC6 opening by TRPC4 activator hits – cell-based, HEK293, membrane potential dye, duplicate, selectivity assay for TRPC4 activator project, confirmation (AID 434950;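 active means membrane potential signal rise above negative control mean plus 3 SD in both duplicates, also active in the earlier TRPC4 screen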;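 on activation: 0% = buffer only wells and 100% = acetylcholine maximal-effect wells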); settings: HEK293 TRPC6, membrane potential fluorescence, at 10 µM; activation: active compounds read high; outcome: activation
[11] = molecular target: Short transient receptor potential channel 6 (Mus musculus) (UniProt Q61143); experiment: positive modulators of mouse TRPC6 channel – HEK293 cells, membrane potential dye, duplicate, selectivity assay for TRPC4 potentiator project, confirmation (AID 434952); settings: HEK293 TRPC6, membrane potential dye fluorescence, at 10 µM, maximal acetylcholine added after compound; active compounds read high
[12] = molecular target: Short transient receptor potential channel 4 (Mus musculus) (UniProt Q9QUQ5); experiment: calcium flux activators in TRPC4/5HT1a cells, counter-screen for TRPC4 activator project, cell-based, second counter screen, HEK293 TRPC4/5HT1a, Fluo-4 (AID 434977;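 active means calcium signal rise above buffer-control mean plus 5 SD in both duplicates, and also a hit in the primary screen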;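 on activation: plate controls were assay buffer for no effect and maximal serotonin response for full effect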); settings: Fluo-4 calcium flux, at 10 µM; active compounds read high
[13] = serotonin-gated TRPC4 signal block – cell-based, second counter screen, HEK293 TRPC4/5HT1a, Fluo-4, counter-screen for TRPC4 inhibitor project, confirmation (AID 434978;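 active means primary screen active whose calcium signal fell more than 3 SD beyond the full-serotonin control mean in both duplicate plates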;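 further: serotonin given first at submaximal then at maximal dose after compound preincubation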); settings: Fluo-4 calcium flux, at 10 µM, serotonin added to trigger calcium flux; active compounds read high
[14] = tested on: TRPC4 (mouse), co-expressed with 5HT1a in HEK293; experiment: enhancement of serotonin-evoked TRPC4 response – cell-based, second counter screen, HEK293 TRPC4/5HT1a, Fluo-4, counter-screen for TRPC4 potentiator project, confirmation (AID 434979;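 active means signal rise over 3 SD above mean of control wells given weak agonist, in both repeats and first screen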); settings: Fluo-4 calcium flux, at 10 µM, serotonin added at its EC20 dose; active compounds read high
[15] = nonspecific calcium rise without TRPC4 – cell-based, HEK293 mu-opioid receptor line, counter-screen for TRPC4 activator project, confirmation (AID 449723;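 active means hit in primary screen, with calcium signal over 5 SD above buffer well mean in both duplicates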;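 further: counter screen cells carry the mu-opioid receptor alone and lack TRPC4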); settings: HEK293 mu-opioid cells, Fluo-4 calcium fluorescence, at 10 µM; active compounds read high
[16] = nonspecific potentiation of DAMGO calcium response – cell-based, HEK293 mu-opioid receptor line, counter-screen for TRPC4 allosteric potentiator project, confirmation (AID 449724;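 active means calcium signal rise more than 3 SD above the low-dose agonist control mean, in both duplicate plates and the primary screen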); settings: HEK293 mu-opioid receptor cells, Fluo-4 calcium flux, at 10 µM, compound added before EC20 DAMGO stimulus; active compounds read high

Measured: activation

Sequence of Short transient receptor potential channel 4 (Mus musculus) (Q9QUQ5 whole entry, looked up): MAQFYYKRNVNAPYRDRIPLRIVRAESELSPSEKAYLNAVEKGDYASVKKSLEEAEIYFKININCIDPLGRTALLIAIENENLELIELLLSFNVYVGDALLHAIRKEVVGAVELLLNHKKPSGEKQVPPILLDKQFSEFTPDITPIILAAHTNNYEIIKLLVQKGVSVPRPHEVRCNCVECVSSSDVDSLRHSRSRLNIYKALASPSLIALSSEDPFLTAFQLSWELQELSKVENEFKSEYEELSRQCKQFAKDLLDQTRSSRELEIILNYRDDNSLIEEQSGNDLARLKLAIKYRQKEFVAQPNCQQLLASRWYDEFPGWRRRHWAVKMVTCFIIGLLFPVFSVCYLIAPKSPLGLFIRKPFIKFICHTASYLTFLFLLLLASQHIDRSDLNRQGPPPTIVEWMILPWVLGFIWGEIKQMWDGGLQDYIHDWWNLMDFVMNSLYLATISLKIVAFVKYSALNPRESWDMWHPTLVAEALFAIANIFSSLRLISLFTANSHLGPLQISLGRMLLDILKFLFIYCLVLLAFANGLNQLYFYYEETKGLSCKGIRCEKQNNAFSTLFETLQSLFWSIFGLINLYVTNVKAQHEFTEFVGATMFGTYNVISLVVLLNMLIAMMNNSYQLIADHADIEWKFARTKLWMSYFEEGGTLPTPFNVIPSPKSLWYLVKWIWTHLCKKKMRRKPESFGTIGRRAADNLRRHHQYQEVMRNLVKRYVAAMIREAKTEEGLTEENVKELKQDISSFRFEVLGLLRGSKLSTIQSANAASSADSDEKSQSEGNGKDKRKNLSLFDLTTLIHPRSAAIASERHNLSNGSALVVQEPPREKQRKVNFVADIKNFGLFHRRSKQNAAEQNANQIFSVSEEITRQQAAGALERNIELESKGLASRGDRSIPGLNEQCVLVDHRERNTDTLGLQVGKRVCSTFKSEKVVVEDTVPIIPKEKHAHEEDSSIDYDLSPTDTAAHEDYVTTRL
Sequence of Short transient receptor potential channel 6 (Mus musculus) (Q61143 whole entry, looked up): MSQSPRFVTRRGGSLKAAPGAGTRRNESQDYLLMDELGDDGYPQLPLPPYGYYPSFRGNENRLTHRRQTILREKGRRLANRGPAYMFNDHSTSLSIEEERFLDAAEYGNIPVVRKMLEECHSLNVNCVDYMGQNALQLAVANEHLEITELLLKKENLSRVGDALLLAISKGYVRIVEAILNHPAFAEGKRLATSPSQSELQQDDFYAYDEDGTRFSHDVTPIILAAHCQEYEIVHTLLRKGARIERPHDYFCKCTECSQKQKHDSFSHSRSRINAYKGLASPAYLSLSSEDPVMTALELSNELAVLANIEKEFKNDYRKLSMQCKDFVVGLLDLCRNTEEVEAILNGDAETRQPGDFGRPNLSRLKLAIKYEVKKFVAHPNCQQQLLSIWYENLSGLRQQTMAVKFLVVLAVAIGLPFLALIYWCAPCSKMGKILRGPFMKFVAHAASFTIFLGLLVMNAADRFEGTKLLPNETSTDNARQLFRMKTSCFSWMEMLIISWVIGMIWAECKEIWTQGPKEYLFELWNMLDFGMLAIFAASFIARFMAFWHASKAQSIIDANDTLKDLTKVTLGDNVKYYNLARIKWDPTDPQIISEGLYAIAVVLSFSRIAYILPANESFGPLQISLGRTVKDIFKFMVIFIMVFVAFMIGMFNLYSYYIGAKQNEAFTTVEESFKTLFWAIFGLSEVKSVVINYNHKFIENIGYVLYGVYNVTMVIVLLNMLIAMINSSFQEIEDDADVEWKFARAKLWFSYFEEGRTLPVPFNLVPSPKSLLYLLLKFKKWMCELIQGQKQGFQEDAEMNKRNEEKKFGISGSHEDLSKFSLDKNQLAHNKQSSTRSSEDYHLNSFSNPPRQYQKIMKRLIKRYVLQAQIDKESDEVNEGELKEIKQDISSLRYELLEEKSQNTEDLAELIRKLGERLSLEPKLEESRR

CCCN1CCN(C(=O)Cn2c(=O)oc3cc(S(=O)(=O)NCc4ccccc4)ccc32)CC1
active: [1] 168% | [12] 26.3%
inactive: all other assays above

Cc1cc(N2CCN(C)CC2)ccc1NC(=O)c1ccc(-c2ccc(Cl)cc2)o1
inactive: all assays above

COc1ccc2c(Cl)c(-c3nnc(SCC(=O)c4ccccc4)n3C)sc2c1
active: [10] 35.5%
inactive: all other assays above

CC(=O)c1ccc(S(=O)(=O)NCc2ccc(C(=O)NCC(c3ccccc3)N(C)C)cc2)cc1 (centres undefined)
active: [1] 127% | [2] 99% | [10] 33%
inactive: all other assays above

OCC1(CCc2ccccc2)CCN(Cc2cccn2-c2cccnc2)CC1
active: [1] 56% | [10] 55%
inactive: all other assays above

CC1CC(C)CN(CCCNC(=O)c2csc3c2CCCCC3)C1 (centres undefined)
active: [1] 128% | [10] 87.5% | [12] 7.01%
inactive: all other assays above

CN1CCN(c2ccc(NC(=O)COc3cccc4ccccc34)cc2)CC1
active: [1] 135%
inactive: all other assays above

CCn1c(N2CCN(CC(=O)Nc3cccc(C)c3C)CC2)nc2ccccc21
active: [1] 120% | [2] 57% | [10] 56.5% | [12] 23.9%
inactive: all other assays above

COc1ccc(/C=N/NC(=O)C2COc3ccccc3O2)cc1OC (centres undefined)
active: [1] 114% | [2] 59% | [10] 45% | [12] 52.1%
inactive: all other assays above

CC(C)C1CC(CCNCc2ccc3c(c2)OCO3)(c2ccccc2)CCO1 (centres undefined)
active: [1] 96% | [10] 64% | [12] 5.88%
inactive: all other assays above

Cc1ccc(NC(=O)CCN2CCC(Cc3ccccc3)CC2)cc1
active: [12] 15.7%
inactive: all other assays above

CCN1CCN(c2ccc(S(=O)(=O)N3CCCCC3)cc2NC(=O)CC(C)c2ccccc2)CC1 (centres undefined)
active: [1] 140%
inactive: all other assays above

COc1cc2c(cc1OC)C(C)N(C(=O)C(NC(=O)c1ccccc1)C(C)C)CC2 (centres undefined)
active: [1] 130% | [10] 31%
inactive: all other assays above

CN1CCCC(OC(=O)c2cc(Br)ccc2Cl)C1 (centres undefined)
active: [1] 116% | [2] 87% | [10] 47% | [12] 43.7%
inactive: all other assays above

COc1cccc(CN2CCNC(=O)C2CC(=O)N(C)CCc2ccccn2)c1OC (centres undefined)
active: [1] 138% | [12] 52.1%
inactive: all other assays above

CC1(C(=O)NC(=S)NNC(=O)c2ccncc2)CCCCC1
active: [1] 197% | [12] 101%
inactive: all other assays above

CC1CC(C)CN(CCCNC(=O)Cn2cccc2C(=O)c2ccccc2)C1 (centres undefined)
active: [1] 162% | [2] 98% | [10] 50.5% | [12] 62.1%
inactive: all other assays above

Cc1sc2ncnc(NCC(c3ccccc3)N(C)C)c2c1C (centres undefined)
active: [1] 245% | [2] 120% | [12] 49%
inactive: all other assays above

Cn1c2ccccc2c(=O)c2c(=O)n(C3CCCCC3)c(-c3ccco3)nc21
active: [15] 68.6%
inactive: all other assays above
